Results taken from the OligoGym collection.

target: KRCC1; test: pooled miR-30 sensor sort-seq; sequence = guide strand; settings: shRNA
Also: reference of the scale not given here.

Sequence | sensor-assay potency score (higher = more potent)
TTAGAGACTACATCTCGGCTTT | 0.863
TTCTGTACTGACATGTACGGTT | -0.0449
TTCTTAGAGACTACATCTCGGC | -0.216
TTAACCTCTCCTTTGTACCCAC | -0.366
TTATCTGAGGAGAAGTGCTTGT | 0.253
TTTTTCTGAGAAACAGTCCCTC | -0.167
TTGATGAGTACTGGTACTGTTA | -0.491
TTTCTTAGAGACTACATCTCGG | -0.234
TTGTTGATTAAAGTTCAGGGGT | -0.113
TTCTTGTTGATTAAAGTTCAGG | -0.822
TTTCTGTACTGACATGTACGGT | -0.751
TTCTCTTATGCTTAGACCGCTC | -0.386

target: KRI1; test: as above; settings: shRNA

Sequence | sensor-assay potency score (higher = more potent)
TTCCTCCACATAACTTTGCGAC | -0.99
TTTGTTGAGGATGTAATCCCGC | -0.152
TTCTGCAGCAAACTGGAGCCGC | -0.837
TTCTTTAGGGAGCACCACCGGT | -1.34
